# From PubChem BioAssay (NCI)
# Values joined by “and” are separate entries in the source; they are usually repeats but may differ in a detail not shown here. Identical values can stand only once. This is part of a sample that, as a whole, favours compounds with a hit. Of some 83,000 tested, about 20% had one in any assay.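 The test compound was applied at a single concentration to cells in 96-well plates for 48 hours, and percent growth was recorded.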 Active and inactive are the calls of the source. The calls were made as follows: active = growth percent below 10; inactive = the rest.
# Assays:
# Test in all cases: NCI-60 one-dose screen, 48 h (100 = growth as untreated, 0 = no growth, -100 = all killed)
# Conditions in all cases: 10 µM unless noted
# SK-MEL-2 melanoma = tested on: SK-MEL-2 melanoma
# EKVX NSCLC = tested on: EKVX NSCLC
# SN12C renal = tested on: SN12C renal
# UO-31 renal = tested on: UO-31 renal
# TK-10 renal = tested on: TK-10 renal
# ACHN renal = tested on: ACHN renal
# CAKI-1 renal = tested on: CAKI-1 renal
# A498 renal = tested on: A498 renal
# CCRF-CEM leukemia = tested on: CCRF-CEM leukemia
# MOLT-4 leukemia = tested on: MOLT-4 leukemia
SMILES,growth (SK-MEL-2 melanoma),growth (EKVX NSCLC),growth (SN12C renal),growth (UO-31 renal),growth (TK-10 renal),growth (ACHN renal),growth (CAKI-1 renal),growth (A498 renal),growth (CCRF-CEM leukemia),growth (MOLT-4 leukemia)
Cn1cc(-c2cc(N)n3nc(-c4c[nH]c5ccccc45)cc3n2)c2ccccc21,-88.2% (active),-96.1% (active),-85.5% (active),-83.5% (active),-93.4% (active),-100% (active),-100% (active),-90.4% (active),-20.6% (active),9.25% (active)
Clc1ccc(Nc2nnc(-c3c[nH]c4ccccc34)o2)cc1,95.8% (inactive),55.3% (inactive),53.6% (inactive),49.7% (inactive),121% (inactive),74.4% (inactive),50.8% (inactive),120% (inactive),10.9% (inactive),9.41% (active)
Cc1ccc(/C=C/C(=O)c2ccc(S(=O)(=O)NCCNc3nc(N(C)C)nc(N4CCOCC4)n3)cc2)cc1,94.1% (inactive),82.6% (inactive),86.4% (inactive),73.2% (inactive),112% (inactive),101% (inactive),64.6% (inactive),96% (inactive),52.1% (inactive),13.5% (inactive)
CSc1ccc(OCc2nc3ccccc3n2-c2cccc(NS(C)(=O)=O)c2)cc1,104% (inactive) and 107% (inactive),103% (inactive) and 81.3% (inactive),118% (inactive) and 96.6% (inactive),59.5% (inactive) and 78.4% (inactive),118% (inactive) and 128% (inactive),90.8% (inactive) and 94.9% (inactive),76.7% (inactive) and 85% (inactive),137% (inactive) and 153% (inactive),96.7% (inactive) and 98.6% (inactive),96.7% (inactive) and 97.4% (inactive)
Cc1ccc(O)cc1Nc1nc(SCCN2CCOCC2)nc2c1cnn2CC(Cl)c1ccc(Br)cc1 (stereo not given),-35.9% (active),21% (inactive),20% (inactive),6.07% (active),17.8% (inactive),1.87% (active),-31.5% (active),29.3% (inactive),5.71% (active),-24.6% (active)
CN(C(=O)CN1C(=O)/C(=C/c2ccco2)SC1=S)C1CCS(=O)(=O)C1 (stereo not given),98.5% (inactive),97.9% (inactive),104% (inactive),87.8% (inactive),122% (inactive),106% (inactive),93.5% (inactive),103% (inactive),80.3% (inactive),100% (inactive)
NCCCCn1c(SCCc2c[nH]c3ccccc23)nnc1-c1ccc2ccccc2n1,-73.5% (active),-0.327% (active),-14.8% (active),26.4% (inactive),-7.11% (active),-55.1% (active),-9.25% (active),98.5% (inactive),-23.3% (active),-35.4% (active)
Cn1cc(-c2cc(N)n3nc(-c4c[nH]c5ccc(F)cc45)cc3n2)c2cc(Br)cnc21,87.3% (inactive),65.5% (inactive),69.3% (inactive),47.3% (inactive),90.9% (inactive),39.5% (inactive),46% (inactive),109% (inactive),-42.9% (active),-10.4% (active)
COc1ccccc1NC(=O)c1ccc(NC(=O)CCl)s1,37.1% (inactive),59.7% (inactive),-52.8% (active),-20.5% (active),-6.19% (active),10.2% (inactive),-13.1% (active),73.1% (inactive),-18.9% (active),-19.5% (active)
O=C(NNC(=S)NC(=O)c1ccccc1)c1ccc(OCc2nc3ccc(Cl)cc3[nH]2)cc1,-47.3% (active),-53% (active),-80.2% (active),-76.1% (active),11.2% (inactive),-43% (active),-1.67% (active),-55% (active),2.87% (active),2.46% (active)
C[C@@H](Nc1c(C#N)cnc2ccc(-c3cnc4[nH]ncc4c3)cc12)c1ccccc1,-24.8% (active),-31.9% (active),11.3% (inactive),8.19% (active),-6.48% (active),4.37% (active),4.1% (active),-40.2% (active),0.263% (active),-34.5% (active)
CCCSc1nnc(-c2sc3nc4ccccc4n3c2C)o1,105% (inactive),103% (inactive),105% (inactive),82.3% (inactive),124% (inactive),104% (inactive),104% (inactive),110% (inactive),107% (inactive),92.3% (inactive)
Cc1ccc(C(C(=O)NC2CCCCC2)N(Cc2ccccc2Cl)C(=O)c2ccc(CN3CCOCC3)o2)o1 (stereo not given),92.8% (inactive),89% (inactive),95% (inactive),71.1% (inactive),101% (inactive),104% (inactive),72.4% (inactive),119% (inactive),86.8% (inactive),70.3% (inactive)
N#CC1=C(c2cccs2)Nc2c(c(-c3ccccc3)nn2-c2ccccc2)C12C(=O)Nc1ccc(Cl)cc12 (stereo not given),22.8% (inactive),13.3% (inactive),33.8% (inactive),12.7% (inactive),31.5% (inactive),12.6% (inactive),23.3% (inactive),88.8% (inactive),13.7% (inactive),19.3% (inactive)
Cc1ccc(Nc2nnc(-c3c[nH]c4ccccc34)o2)c(C)c1,31.4% (inactive),21.9% (inactive),18% (inactive),26.4% (inactive),45.8% (inactive),34.3% (inactive),33.5% (inactive),112% (inactive),-0.0547% (active),0.191% (active)
COc1ccc(-c2nnc3c(/C=C/c4ccc(Br)cc4)nc4ccccc4n23)cc1,92.9% (inactive),54% (inactive),-22.7% (active),41.1% (inactive),99.4% (inactive),23% (inactive),27.8% (inactive),92.6% (inactive),8.22% (active),1.9% (active)
COc1ccc(C2=Nc3c(N)nc(N)nc3NC(c3ccc(Oc4nc(Nc5ccc(F)cc5)nc(N(C)C)n4)c(OC)c3)C2)cc1 (stereo not given),92.4% (inactive),67.2% (inactive),90.2% (inactive),52.5% (inactive),86.4% (inactive),99% (inactive),58% (inactive),68.9% (inactive),50.1% (inactive),18.4% (inactive)
CCOc1ccccc1[C@H]1C(C(=O)c2ccc(Cl)cc2)C2(N[C@@H]1c1ccccc1)C(=O)Nc1ccccc12 (stereo not given in full),-46.5% (active),9% (active),-77.8% (active),8.77% (active),36% (inactive),2.68% (active),8.88% (active),-2.33% (active),12.1% (inactive),-26.4% (active)
Cc1cccc(NCC(=O)N2CCN(c3ncnc4c3cnn4-c3ccccc3)CC2)c1,46.7% (inactive),53.7% (inactive),76.9% (inactive),34.3% (inactive),93.8% (inactive),45.4% (inactive),47.8% (inactive),108% (inactive),62.7% (inactive),58.2% (inactive)
COc1c(B(O)O)cccc1-c1nc2ccc3cn[nH]c3c2c2c1CCCC2,108% (inactive),49.3% (inactive),50.6% (inactive),23.6% (inactive),12% (inactive),27.3% (inactive),-11.3% (active),-2.36% (active),39.6% (inactive),47.7% (inactive)
O=C(N/N=C/c1ccc(Cl)o1)c1[nH]c2ccc(Br)cc2c1-c1ccccc1,12.3% (inactive),12% (inactive),-60.9% (active),-34.5% (active),-11.7% (active),-46% (active),-0.252% (active),-25.6% (active),-2.11% (active),3.03% (active)
COc1ccc2[nH]cc(-c3cc(N)n4nc(-c5c[nH]c6ccccc56)cc4n3)c2c1,-63.7% (active),10.9% (inactive),49.1% (inactive),-74.9% (active),-1.71% (active),8.14% (active),-59.5% (active),-0.442% (active),-20% (active),-7.46% (active)
O=C(CCl)Nc1ccc(C(=O)/C=C/c2cc3ccccc3nc2Cl)cc1,-3.09% (active) and 60% (inactive),-5.66% (active) and 36.7% (inactive),-74.1% (active) and 39.4% (inactive),-98.1% (active) and 1.88% (active),49.1% (inactive) and 74.8% (inactive),-99.2% (active) and 9.77% (active),-43.5% (active) and 11.1% (inactive),116% (inactive) and 193% (inactive),-23.1% (active) and 5.66% (active),-46% (active) and 18.3% (inactive)
Cc1ccc2c(c1)/C(=C/C(=O)c1cc3ccccc3oc1=O)C(=O)N2,72.6% (inactive),78.2% (inactive),67.8% (inactive),55.2% (inactive),80.7% (inactive),-63.2% (active),76.9% (inactive),128% (inactive),3.14% (active),32.8% (inactive)
Cc1cccc(-c2ccccc2Oc2ccc3nnc(Cl)n3n2)c1,105% (inactive),98.2% (inactive),101% (inactive),90.6% (inactive),103% (inactive),105% (inactive),92.2% (inactive),117% (inactive),103% (inactive),103% (inactive)
